This is an account of results in PubChem BioAssay (NCATS).

Results filed as inconclusive are left out. The source made the active and inactive calls. Unless noted, calls come from the whole dose curve.

Test [1] deals with Cytochrome P450 2C9 (Homo sapiens) (UniProt P11712). Description: qHTS Assay for Inhibitors and Substrates of Cytochrome P450 2C9 (AID 883; active = well fitted curve in the direction sought with a large enough effect; an effect the other way counts as inactive or inconclusive; note: potency is the fitted concentration of half-maximal effect; nearly all actives have a fitted effect of over 60% in size). In short, it runs like this:
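Turnover of Luciferin-H (100uM, KM) by 10nM human CYP2C9 was measured over 60 min at 37C with NADPH regeneration; inhibitors and some substrates reduce luminescence. Data normalized to sulphaphenazole 57uM.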

In test [2] the target is Cytochrome P450 3A4 (Homo sapiens) (UniProt P08684). Description: qHTS Assay for Inhibitors and Substrates of Cytochrome P450 3A4 (AID 884; active = well fitted curve in the direction sought with a large enough effect; an effect the other way counts as inactive or inconclusive; note: potency is the fitted concentration of half-maximal effect; nearly all actives have a fitted effect of over 50% in size). Put shortly:
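20 nM human CYP3A4 with 25 uM Luciferin-PPXE (at KM) in 200 mM KPO4, preincubated 10 min with compound; NADPH regeneration started a 60 min RT reaction. Luciferin detected by luminescence, normalized to 57 uM ketoconazole as full inhibition.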
For orientation: In qHTS, concentration-response curves come from the screen itself.

Test [3] shares this target. Description: qHTS Assay for Activators of Cytochrome P450 3A4 (AID 885; active = well fitted curve in the direction sought with a large enough effect; an effect the other way counts as inactive or inconclusive; note: nearly all actives have a fitted effect of over 65% in size). Put shortly:
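Signal was normalized against complete inhibition by 57 uM ketoconazole. The reaction used 20nM CYP3A4 with 25uM Luciferin-PPXE, 10-min compound preincubation and a 60-min NADPH-supported step at RT.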

Test [4] addresses Cytochrome P450 2D6 (Homo sapiens) (UniProt P10635). Description: qHTS Assay for Inhibitors and Substrates of Cytochrome P450 2D6 (AID 891; active = well fitted curve in the direction sought with a large enough effect; an effect the other way counts as inactive or inconclusive; note: potency is the fitted concentration of half-maximal effect; nearly all actives have a fitted effect of over 60% in size). Put shortly:
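Human CYP2D6 (5 nM) with 30 uM Luciferin-ME EGE (at Km) in 100 mM KPO4, compound preincubated 10 min, then NADPH regeneration system for 60 min at room temperature. Luciferin read by luminescence; normalized to 1.43 uM quinidine.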

The target in test [5] is Peroxisome proliferator-activated receptor delta (Homo sapiens) (UniProt Q03181). Description: qHTS assay for small molecule agonists of peroxisome proliferator-activated receptor delta signaling (AID 588534). Put shortly:
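Cell-based beta-lactamase reporter assay run in agonist mode: cells seeded and incubated 5 hrs at 37 C, compounds added and incubated 18 hrs at 37 C. CCF4 dye fluorescence read after 2 hrs at RT; EC50 and efficacy from Hill fits.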

Test [6] is described as follows: Primary qHTS for inhibitors of SARS-S pseudo-typed particle cell entry (AID 1479145). Note: nearly all actives have a fitted effect of over 45% in size. Note: potency is the fitted concentration of half-maximal effect. Particulars: outcome: dose series up to 57.1 µM unless noted.
Test [7] in a line: Primary qHTS for Huh7 cytotoxicity: counterscreen for inhibitors of MERS-S pseudotyped particle cell entry (AID 1479147). Note: potency is the fitted concentration of half-maximal effect. The following applies: outcome: dose series up to 57.1 µM unless noted.
Test [8] can be described thus: Primary qHTS for Vero E6 cytotoxicity: counterscreen for inhibitors of SARS-S pseudo-typed particle cell entry (AID 1479150). The following applies: outcome: dose series up to 57.1 µM unless noted.
A short description of test [9]: Confirmatory qHTS to identify inhibitors of SARS-CoV-2 cell entry (AID 1645844). Note: potency is the fitted concentration of half-maximal effect; nearly all actives have a fitted effect of over 45% in size. Put shortly:
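Luminescence from a luciferase reporter, read 48 hr after pseudotyped-particle addition, gives entry signal, normalised to spike-bearing PP wells and bald PP lacking fusion protein wells. Cells are Expi293F stably expressing human ACE2, compound-pretreated 1 hr.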

The nature of test [10]: Cytotoxicity counterscreen for inhibitors of SARS-CoV-2 cell entry (AID 1645845). Note: nearly all actives have a fitted effect of over 50% in size. The following applies: outcome: dose series up to 57.1 µM unless noted. In short, it runs like this:
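48 h compound treatment (after 1 h preincubation), HEK293-ACE2 cells, 37 C/5% CO2; ATP luminescence endpoint; normalized to cell wells and media blanks.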

Test [11] is described as follows: VSVG counterscreen qHTS to identify inhibitors of SARS-CoV-2 cell entry (AID 1645847). Note: potency is the fitted concentration of half-maximal effect; nearly all actives have a fitted effect of over 65% in size. Put shortly: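 Luminescence read after 48 h infection at 37 C with VSV-G-pseudotyped MLV particles, following 1 h compound exposure of Expi293F cells stably expressing human ACE2; scaled between bald particle and VSV-G particle wells.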
Test [12] is described as follows: Primary qHTS to identify inhibitors of SARS-CoV-2 cell entry (AID 1645846). Note: potency is the fitted concentration of half-maximal effect; nearly all actives have a fitted effect of over 45% in size. Particulars: SARS-CoV-2 pseudovirus cell entry assay, luminescence; activity change, negative = inhibition: at 57.1 µM (top of the series) unless noted. Put shortly: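 Entry measured by luciferase signal 48 h after adding SARS-CoV-2-S pseudotyped MLV particles to HEK293-ACE2 cells preincubated 1 h with compounds. Normalisation: bald particles and spike particles.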

Test [13] in a line: qHTS Assay for Identification of Small Molecule Agonists for Hypoxia Response Element Signaling Pathway (AID 914; active = well fitted activation curve with a large enough effect in the signal ratio, with a control signal flat, not every such curve was filed as active; the % refers to the signal ratio; note: potency is the fitted concentration of half-maximal effect). The following applies: ME-180 (cervical carcinoma) HRE-bla reporter, beta-lactamase ratio, CoCl2, 17 h; activation: active compounds read high. Put shortly: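 A beta-lactamase reporter under hypoxia response element control in ME-180 cells served as the system. Compound titrations plus EC50 CoCl2 ran 17 h at 37 degrees Celsius; AC50 values were fitted from %Activity.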

A short description of test [14]: qHTS Assay for Identifying Gametocytocidal Compounds (AID 743244; active = well fitted curve in the direction sought with a large enough effect; an effect the other way counts as inactive or inconclusive; note: potency is the fitted concentration of half-maximal effect). The following applies: P. falciparum 3D7 stage III-V gametocytes, alamarBlue, 72 h. In short, it runs like this: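 3D7 gametocytes, stages III–V, 20,000/well; cpd 72 h, 37 °C/5% CO2; + alamarBlue 24 h; fluor. Ex 525/Em 598.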
Test [15] can be described thus: Primary qHTS for inhibitors of MERS-S pseudo-typed particle cell entry (AID 1479149). Note: potency is the fitted concentration of half-maximal effect; nearly all actives have a fitted effect of over 60% in size. Particulars: outcome: dose series up to 57.1 µM unless noted.
Test [16] is described as follows: Confirmatory qHTS for VERO E6 Cytotoxicity Assay: Counterscreen for SARS-CoV-2 CPE Assay (AID 1508605). Note: nearly all actives have a fitted effect of over 60% in size.
Test [17] is described as follows: Confirmatory qHTS for activators (rescue) of SARS-CoV-2 Cytopathic Effect (CPE) (AID 1508606). Note: potency is the fitted concentration of half-maximal effect; nearly all actives have a fitted effect of over 70% in size.

Sequence of Cytochrome P450 3A4 (Homo sapiens) (P08684 whole entry, looked up): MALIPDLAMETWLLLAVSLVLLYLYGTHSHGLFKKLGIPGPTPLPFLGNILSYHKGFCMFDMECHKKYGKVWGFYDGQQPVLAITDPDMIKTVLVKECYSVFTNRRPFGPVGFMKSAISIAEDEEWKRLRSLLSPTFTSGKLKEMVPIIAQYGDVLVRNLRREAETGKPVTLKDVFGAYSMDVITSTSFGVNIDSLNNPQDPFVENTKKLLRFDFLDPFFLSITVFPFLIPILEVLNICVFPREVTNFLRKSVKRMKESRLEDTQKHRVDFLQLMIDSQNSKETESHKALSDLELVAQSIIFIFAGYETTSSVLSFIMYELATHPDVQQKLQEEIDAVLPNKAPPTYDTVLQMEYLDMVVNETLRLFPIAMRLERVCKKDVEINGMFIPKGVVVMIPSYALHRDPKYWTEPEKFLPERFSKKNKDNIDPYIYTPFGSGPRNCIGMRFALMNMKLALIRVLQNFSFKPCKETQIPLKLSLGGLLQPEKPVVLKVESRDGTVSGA
Sequence of Cytochrome P450 2C9 (Homo sapiens) (P11712 whole entry, looked up): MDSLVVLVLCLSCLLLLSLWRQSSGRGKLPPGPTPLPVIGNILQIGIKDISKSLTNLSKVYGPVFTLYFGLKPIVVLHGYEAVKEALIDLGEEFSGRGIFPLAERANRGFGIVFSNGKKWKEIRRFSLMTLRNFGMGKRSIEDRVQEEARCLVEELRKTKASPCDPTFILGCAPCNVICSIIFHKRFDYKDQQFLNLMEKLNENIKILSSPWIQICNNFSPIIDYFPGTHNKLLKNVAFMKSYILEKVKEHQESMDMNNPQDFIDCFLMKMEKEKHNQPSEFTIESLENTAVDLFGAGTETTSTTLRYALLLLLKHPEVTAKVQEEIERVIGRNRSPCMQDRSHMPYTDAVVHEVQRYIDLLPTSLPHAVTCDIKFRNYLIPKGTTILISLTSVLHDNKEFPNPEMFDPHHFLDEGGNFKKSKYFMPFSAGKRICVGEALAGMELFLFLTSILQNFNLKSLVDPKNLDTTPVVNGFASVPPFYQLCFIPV
Sequence of Cytochrome P450 2D6 (Homo sapiens) (P10635 whole entry, looked up): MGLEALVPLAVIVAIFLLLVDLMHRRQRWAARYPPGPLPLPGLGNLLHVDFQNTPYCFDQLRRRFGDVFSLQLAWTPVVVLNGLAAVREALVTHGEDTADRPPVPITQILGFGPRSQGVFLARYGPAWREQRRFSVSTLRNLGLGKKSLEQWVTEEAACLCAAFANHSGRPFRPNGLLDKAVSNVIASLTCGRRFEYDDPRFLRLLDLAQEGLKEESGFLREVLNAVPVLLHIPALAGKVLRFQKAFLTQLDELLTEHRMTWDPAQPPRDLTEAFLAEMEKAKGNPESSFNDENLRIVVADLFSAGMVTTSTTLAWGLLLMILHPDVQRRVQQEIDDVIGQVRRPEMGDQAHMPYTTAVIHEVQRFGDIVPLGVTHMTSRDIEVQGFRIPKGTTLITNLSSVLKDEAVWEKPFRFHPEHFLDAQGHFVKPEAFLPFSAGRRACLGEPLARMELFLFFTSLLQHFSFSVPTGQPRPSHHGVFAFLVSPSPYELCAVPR
Sequence of Peroxisome proliferator-activated receptor delta (Homo sapiens) (Q03181 whole entry, looked up): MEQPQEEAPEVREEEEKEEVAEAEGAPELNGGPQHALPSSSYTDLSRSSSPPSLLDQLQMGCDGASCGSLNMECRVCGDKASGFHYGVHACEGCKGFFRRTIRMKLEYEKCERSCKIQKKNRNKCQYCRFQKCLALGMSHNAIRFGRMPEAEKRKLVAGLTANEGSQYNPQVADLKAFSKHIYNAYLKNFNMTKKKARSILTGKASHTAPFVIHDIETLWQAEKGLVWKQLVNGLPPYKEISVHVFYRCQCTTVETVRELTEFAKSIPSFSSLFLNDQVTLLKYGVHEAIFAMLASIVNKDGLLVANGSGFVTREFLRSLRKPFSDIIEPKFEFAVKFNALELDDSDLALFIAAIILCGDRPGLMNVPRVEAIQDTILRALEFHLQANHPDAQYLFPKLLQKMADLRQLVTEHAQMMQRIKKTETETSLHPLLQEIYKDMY

As for `CCOc1ccc2c(c1)C(C)=CC(C)(C)N2`, the Potency is 2 µM (active) in test [1]; 15.8 µM (active) in test [2]; 2.51 µM (active) in test [4]; 31.2 µM (active) in [9]; 55.5 µM (active) in test [11]. The Potency result in test [3], in [6], in [7], in [8] and in test [10] was “inactive” in each case. Further, the outcome in test [5] was inactive.
Take `C=C(NC(=O)C(=C)NC(=O)c1csc(C2=N[C@H]3c4csc(n4)[C@H]4NC(=O)c5csc(n5)[C@H]([C@@](C)(O)[C@@H](C)O)NC(=O)[C@H]5CSC(=N5)C(=CC)NC(=O)[C@H]([C@@H](C)O)NC(=O)c5csc(n5)[C@]3(CC2)NC(=O)[C@H](C)NC(=O)C(=C)NC(=O)[C@H](C)NC(=O)[C@H](C(C)CC)N[C@@H]2C=Cc3c([C@H](C)O)cc(nc3[C@H]2O)C(=O)O[C@@H]4C)n1)C(N)=O` (stereo partly drawn): the Potency result in [6] and in [8] was “inactive” throughout. Moreover, the values for the Potency in test [7], in [9] and in test [11] were 20 µM (active), 3.41 µM (active) and 1.71 µM (active), respectively.
Take `CC(C)c1nc(CN(C)C(=O)N[C@@H](CCN2CCOCC2)C(=O)N[C@H](CC[C@H](Cc2ccccc2)NC(=O)OCc2cncs2)Cc2ccccc2)cs1`: the Potency result in [6], in [7], in [8] and in test [10] was “inactive” in each case. In addition, in test [11], the Potency was 21.5 µM (active).
Take `CC(C)OC(=O)CCC/C=C\C[C@@H]1[C@@H](/C=C/[C@@H](O)COc2cccc(C(F)(F)F)c2)[C@H](O)C[C@@H]1O`: the Potency entry in test [6], in test [7] and in [8] was “inactive” throughout. The Potency was 21.5 µM (active) in test [9], 14.1 µM (active) in test [12] and 10.8 µM (active) in [11].
Take `CCN(CC)Cc1cc(Nc2ccnc3cc(Cl)ccc23)ccc1O`: the Potency was 5.01 µM (active) in test [13]; 11.2 µM (active) in test [14]; 10 µM (active) in [6]; 14.1 µM (active) in test [15]; 5.62 µM (active) in [17]; 3.83 µM (active) in test [9]. Further, the Potency in [12] is 11.2 µM (active); in test [11] it was 3.04 µM (active). In addition, the Potency result in [8] and in test [16] was “inactive” in each case.
For `Nc1nc(-n2cc(C(=O)O)c(=O)c3cc(F)c(N4CC(O)C4)c(Cl)c32)c(F)cc1F`, the Potency result in test [6], in [7], in test [8] and in [10] was “inactive” in each case.
For the compound `COC(=O)N[C@H](C(=O)N1CC2(CC2)C[C@H]1c1ncc(-c2ccc3c(c2)C(F)(F)c2cc(-c4ccc5nc([C@@H]6[C@H]7CC[C@H](C7)N6C(=O)[C@@H](NC(=O)OC)C(C)C)[nH]c5c4)ccc2-3)[nH]1)C(C)C`, the Potency result in test [6], in test [7], in test [8] and in [10] was “inactive” each time.
Turning to `C[C@H]1C[C@H]2[C@H]3CCC4=CC(=O)C=C[C@]4(C)[C@@]3(F)[C@@H](O)C[C@]2(C)[C@@]1(OC(=O)c1ccccc1)C(=O)CO`, the Potency result in [6], in [7], in [8] and in test [10] was “inactive” throughout.
Turning to `CNCC(=O)OCc1cccnc1N(C)C(=O)OC(C)[n+]1cnn(C[C@](O)(c2cc(F)ccc2F)[C@@H](C)c2nc(-c3ccc(C#N)cc3)cs2)c1` (stereo partly drawn), the Potency entry in [6], in test [7], in test [8] and in [10] was “inactive” each time.
For `COC[C@H]1C[C@@H](c2ncc(-c3ccc4c(c3)COc3cc5c(ccc6[nH]c([C@@H]7CC[C@H](C)N7C(=O)[C@@H](NC(=O)OC)C(C)C)nc65)cc3-4)[nH]2)N(C(=O)[C@H](NC(=O)OC)c2ccccc2)C1`, the Potency entry in [6], in test [7] and in [8] was “inactive” throughout. Besides, the Potency is 0.341 µM (active) in test [9] and 1.52 µM (active) in [11].
